We go through 38 molecules from PubChem BioAssay (Tox21).

In experiment [1] the target is Cytochrome P450 2C19 (Homo sapiens) (UniProt P33261). In words: Cytochrome P450 Family 2 Subfamily C Member 19 (CYP2C19) small molecule antagonists: luciferase reporter qHTS assay (AID 1671197). Also: nearly all actives have a fitted effect of over 65% in size. Also: potency is read from the fitted curve at half-maximal effect. A digest of the protocol:
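Light output is proportional to CYP2C19 activity: proluciferin substrate is converted to luciferin, then detected by a luciferin detection reagent that also stops the 1 h, 37C NADPH-driven reaction. Ketoconazole serves as positive control.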

Experiment [2] addresses Cytochrome P450 2C9 (Homo sapiens) (UniProt P11712). Briefly: Cytochrome P450 Family 2 Subfamily C Member 9 (CYP2C9) small molecule antagonists: luciferase reporter qHTS assay (AID 1671198). Also: nearly all actives have a fitted effect of over 50% in size. Also: potency is read from the fitted curve at half-maximal effect. The essentials:
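CYP2C9 activity was measured with a P450-Glo proluciferin substrate. Enzyme–substrate mix was held with compound for 10 min at room temperature, then NADPH regeneration solution was added for 1 h at 37C. Luciferin product was read as luminescence.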

The target of experiment [3] is Cytochrome P450 1A2 (Homo sapiens) (UniProt P05177). In words: Cytochrome P450 Family 1 Subfamily A Member 2 (CYP1A2) small molecule antagonists: luciferase reporter qHTS assay (AID 1671199). Also: nearly all actives have a fitted effect of over 50% in size. Also: potency is read from the fitted curve at half-maximal effect. A digest of the protocol:
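Read-out is luminescence from luciferin detection reagent (20 min) proportional to CYP1A2 activity; compounds in DMSO preincubated 10 min with enzyme and proluciferin substrate, then NADPH regeneration solution, 1 h, room temperature.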

Experiment [4] concerns the target Cytochrome P450 2D6 (Homo sapiens) (UniProt P10635). Briefly: Cytochrome P450 Family 2 Subfamily D Member 6 (CYP2D6) small molecule antagonists: luciferase reporter qHTS assay (AID 1671196). Also: nearly all actives have a fitted effect of over 50% in size. Also: potency is read from the fitted curve at half-maximal effect. The essentials: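 Chemicals tested for interference with CYP2D6 activity; proluciferin substrate, NADPH regeneration, 1 h at room temperature, luminescent detection.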
In experiment [5] the target is Voltage-gated inwardly rectifying potassium channel KCNH2 (Homo sapiens) (UniProt Q12809). In words: Human Ether-a-go-go-Related Gene (hERG) channel small molecule antagonists: fluorescence cell-based qHTS assay (AID 1671200).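 Also: hERG-expressing U2OS cells given a thallium stimulus after FluxOR II dye loading; series mostly up to about 77 µM; nearly all actives have a fitted effect of over 50% in size.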 A digest of the protocol: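 Channel function was assessed by thallium flux. Cells seeded the previous day and kept at 37 C took up FluxOR II dye over 1 h in the dark at room temperature, then sat another 10 min before stimulation.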

Experiment [6] addresses Cytochrome P450 3A4 (Homo sapiens) (UniProt P08684). Briefly: Cytochrome P450 Family 3 Subfamily A Member 4 (CYP3A4) small molecule antagonists: luciferase reporter qHTS assay (AID 1671201). Also: nearly all actives have a fitted effect of over 50% in size. Also: potency is read from the fitted curve at half-maximal effect. A digest of the protocol: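 Compounds in DMSO were pin-transferred onto CYP3A4 enzyme-substrate mix and held 10 min at room temperature. NADPH regenerating solution started the reaction for 1 h; luciferin detection reagent stopped it, and luminescence was read after 20 min.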

Inconclusive results are not listed. Activity calls are given as the source filed them. Calls follow the shape of the dose curve; as a rule, active = well fitted curve in the direction sought with a large enough effect in the repeat runs; inconclusive = weak or mixed curves; inactive = no such curve, though single readings can be large; an effect the other way counts as inactive or inconclusive.

Chain of Cytochrome P450 3A4 (Homo sapiens) (P08684 whole entry, looked up): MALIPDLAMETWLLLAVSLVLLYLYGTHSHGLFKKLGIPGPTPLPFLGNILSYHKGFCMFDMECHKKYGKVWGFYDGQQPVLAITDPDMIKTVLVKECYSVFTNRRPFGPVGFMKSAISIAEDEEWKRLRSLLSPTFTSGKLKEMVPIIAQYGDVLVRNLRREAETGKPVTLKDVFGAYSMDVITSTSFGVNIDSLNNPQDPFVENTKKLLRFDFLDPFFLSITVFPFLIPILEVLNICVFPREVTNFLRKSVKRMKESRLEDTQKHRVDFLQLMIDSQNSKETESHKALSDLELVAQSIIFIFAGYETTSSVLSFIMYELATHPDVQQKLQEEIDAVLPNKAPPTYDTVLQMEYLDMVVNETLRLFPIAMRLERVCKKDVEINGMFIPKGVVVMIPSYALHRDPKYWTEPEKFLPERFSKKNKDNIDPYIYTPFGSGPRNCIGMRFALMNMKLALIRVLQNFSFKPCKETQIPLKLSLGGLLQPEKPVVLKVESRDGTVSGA
Chain of Voltage-gated inwardly rectifying potassium channel KCNH2 (Homo sapiens) (Q12809 whole entry, looked up): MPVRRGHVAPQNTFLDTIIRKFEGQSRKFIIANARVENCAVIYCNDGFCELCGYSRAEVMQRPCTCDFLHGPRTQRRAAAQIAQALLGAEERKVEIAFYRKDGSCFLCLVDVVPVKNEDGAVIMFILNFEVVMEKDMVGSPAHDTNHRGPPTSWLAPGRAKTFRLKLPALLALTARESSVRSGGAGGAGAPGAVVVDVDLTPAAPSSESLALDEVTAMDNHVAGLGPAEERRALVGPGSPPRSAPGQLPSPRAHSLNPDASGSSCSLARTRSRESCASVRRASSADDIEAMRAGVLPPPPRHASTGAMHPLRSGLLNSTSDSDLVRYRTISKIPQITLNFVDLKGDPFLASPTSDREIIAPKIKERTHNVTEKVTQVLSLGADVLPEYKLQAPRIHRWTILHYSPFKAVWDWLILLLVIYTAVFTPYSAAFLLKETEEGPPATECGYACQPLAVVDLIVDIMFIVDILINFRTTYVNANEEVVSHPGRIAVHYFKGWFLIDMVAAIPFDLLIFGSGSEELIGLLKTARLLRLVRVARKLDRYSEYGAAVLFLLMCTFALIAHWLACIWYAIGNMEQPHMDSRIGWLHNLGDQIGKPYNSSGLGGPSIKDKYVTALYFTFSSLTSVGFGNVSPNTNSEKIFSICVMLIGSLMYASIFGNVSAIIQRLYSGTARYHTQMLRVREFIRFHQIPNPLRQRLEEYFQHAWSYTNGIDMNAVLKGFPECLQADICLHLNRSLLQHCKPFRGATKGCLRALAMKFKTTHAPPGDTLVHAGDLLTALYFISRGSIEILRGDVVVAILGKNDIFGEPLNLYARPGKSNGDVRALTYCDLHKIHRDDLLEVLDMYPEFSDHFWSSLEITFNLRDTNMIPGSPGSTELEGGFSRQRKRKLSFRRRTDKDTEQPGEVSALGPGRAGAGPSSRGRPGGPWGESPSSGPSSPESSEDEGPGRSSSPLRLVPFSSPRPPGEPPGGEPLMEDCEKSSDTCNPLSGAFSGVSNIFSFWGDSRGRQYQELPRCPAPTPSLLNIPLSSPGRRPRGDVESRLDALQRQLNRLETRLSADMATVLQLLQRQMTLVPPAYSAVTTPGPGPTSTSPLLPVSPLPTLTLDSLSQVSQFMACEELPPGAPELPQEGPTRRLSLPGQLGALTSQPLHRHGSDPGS
Chain of Cytochrome P450 2C19 (Homo sapiens) (P33261 whole entry, looked up): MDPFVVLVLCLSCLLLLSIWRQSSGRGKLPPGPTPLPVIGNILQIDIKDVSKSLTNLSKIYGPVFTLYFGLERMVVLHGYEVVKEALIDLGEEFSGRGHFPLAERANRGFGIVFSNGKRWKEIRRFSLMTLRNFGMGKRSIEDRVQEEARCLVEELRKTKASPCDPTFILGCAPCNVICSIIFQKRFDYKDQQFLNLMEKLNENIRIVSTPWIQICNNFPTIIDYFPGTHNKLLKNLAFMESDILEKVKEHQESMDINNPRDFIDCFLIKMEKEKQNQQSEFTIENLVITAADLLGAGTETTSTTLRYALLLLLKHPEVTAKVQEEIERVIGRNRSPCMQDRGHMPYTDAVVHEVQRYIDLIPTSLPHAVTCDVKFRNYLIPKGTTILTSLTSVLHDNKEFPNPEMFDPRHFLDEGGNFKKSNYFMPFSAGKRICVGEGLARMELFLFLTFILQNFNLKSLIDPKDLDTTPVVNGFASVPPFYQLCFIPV
Chain of Cytochrome P450 2D6 (Homo sapiens) (P10635 whole entry, looked up): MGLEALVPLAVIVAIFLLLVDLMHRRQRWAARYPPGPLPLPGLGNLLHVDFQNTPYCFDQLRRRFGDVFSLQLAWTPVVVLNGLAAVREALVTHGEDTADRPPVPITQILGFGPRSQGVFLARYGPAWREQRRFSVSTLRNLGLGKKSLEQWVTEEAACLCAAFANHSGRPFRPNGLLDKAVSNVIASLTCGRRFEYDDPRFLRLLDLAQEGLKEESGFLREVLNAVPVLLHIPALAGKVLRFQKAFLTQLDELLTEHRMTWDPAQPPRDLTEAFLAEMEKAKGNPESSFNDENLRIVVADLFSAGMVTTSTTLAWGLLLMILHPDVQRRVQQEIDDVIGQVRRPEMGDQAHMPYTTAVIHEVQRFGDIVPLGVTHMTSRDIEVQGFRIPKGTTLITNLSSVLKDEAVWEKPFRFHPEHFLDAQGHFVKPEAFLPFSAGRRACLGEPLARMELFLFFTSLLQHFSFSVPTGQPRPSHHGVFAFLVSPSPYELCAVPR
Chain of Cytochrome P450 2C9 (Homo sapiens) (P11712 whole entry, looked up): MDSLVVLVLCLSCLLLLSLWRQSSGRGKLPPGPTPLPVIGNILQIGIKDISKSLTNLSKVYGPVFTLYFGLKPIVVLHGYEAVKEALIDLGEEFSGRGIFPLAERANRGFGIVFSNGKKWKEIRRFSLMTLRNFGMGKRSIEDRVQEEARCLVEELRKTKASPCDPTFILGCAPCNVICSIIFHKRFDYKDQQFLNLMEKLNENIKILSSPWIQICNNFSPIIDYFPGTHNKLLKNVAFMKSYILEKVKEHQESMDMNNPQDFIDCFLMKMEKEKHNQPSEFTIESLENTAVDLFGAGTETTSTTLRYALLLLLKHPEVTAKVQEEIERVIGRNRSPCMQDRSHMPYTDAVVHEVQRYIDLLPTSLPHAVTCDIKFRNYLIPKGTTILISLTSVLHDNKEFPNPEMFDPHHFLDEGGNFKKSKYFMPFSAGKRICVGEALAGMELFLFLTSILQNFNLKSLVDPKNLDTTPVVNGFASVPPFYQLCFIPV
Chain of Cytochrome P450 1A2 (Homo sapiens) (P05177 whole entry, looked up): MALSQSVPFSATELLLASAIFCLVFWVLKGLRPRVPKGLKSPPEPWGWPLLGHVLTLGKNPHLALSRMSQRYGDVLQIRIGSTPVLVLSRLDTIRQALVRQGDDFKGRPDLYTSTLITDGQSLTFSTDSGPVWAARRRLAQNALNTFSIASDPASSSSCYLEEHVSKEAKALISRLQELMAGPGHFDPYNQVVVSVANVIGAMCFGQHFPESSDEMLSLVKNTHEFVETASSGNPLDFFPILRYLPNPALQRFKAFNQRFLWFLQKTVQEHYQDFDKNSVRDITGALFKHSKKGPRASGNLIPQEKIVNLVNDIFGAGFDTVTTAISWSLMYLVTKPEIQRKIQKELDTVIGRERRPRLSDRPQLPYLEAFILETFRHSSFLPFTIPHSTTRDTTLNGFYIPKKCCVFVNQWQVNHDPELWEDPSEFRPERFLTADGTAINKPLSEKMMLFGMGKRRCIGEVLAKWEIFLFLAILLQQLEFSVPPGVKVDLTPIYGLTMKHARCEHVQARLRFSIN

`O=C(O)Cc1ccccc1Oc1ccc(Cl)cc1Cl`: the Potency result in experiment [1] and in experiment [3] was “inactive” each time. For the same molecule, the Potency in experiment [2] was 38.9 µM (active).
On to `CC1=C(O)C(=O)CO1`, for which the Potency entry in experiment [4], in experiment [3], in experiment [5] and in experiment [6] was “inactive” each time.
For the molecule `Cc1ccc(N)nc1`, the Potency result in experiment [1], in experiment [2], in experiment [5] and in experiment [6] was “inactive” throughout.
Take `CCOC(=O)[C@H](CCc1ccccc1)N[C@H]1CS[C@H](c2cccs2)CN(CC(=O)O)C1=O`: the Potency entry in experiment [2], in experiment [3], in experiment [5] and in experiment [6] was “inactive” each time.
With `CCCCC(CC)COC(=O)CC#N` (centres undefined), the Potency in experiment [1] is 39.9 µM (active); in experiment [2], 31.7 µM (active); in experiment [6], 39.9 µM (active). For the same molecule, in experiment [5], the Potency result was “inactive”.
On to `CCN(CC)CC`, for which the Potency in experiment [4] was 23.6 µM (active). Besides, the Potency result in experiment [3], in experiment [5] and in experiment [6] was “inactive” throughout.
Take `COC(C)(C)CC(C)=O`: the Potency result in experiment [4], in experiment [3], in experiment [5] and in experiment [6] was “inactive” each time.
`NC(=O)CC[C@@H](N)C(=O)O`: in experiment [5], the Potency entry was “inactive”.
Regarding `O=S(=O)(O)c1ccc(Cl)cc1`, the Potency in experiment [1] was 55.3 µM (active). The Potency result in experiment [2], in experiment [3], in experiment [5] and in experiment [6] was “inactive” throughout.
Consider `COCCCOc1cc(C[C@@H](C[C@H](N)[C@@H](O)C[C@H](C(=O)NCC(C)(C)C(N)=O)C(C)C)C(C)C)ccc1OC`, for which the Potency result in experiment [1], in experiment [2], in experiment [3] and in experiment [5] was “inactive” in each case.
For the molecule `NNC(=O)CCCCC(=O)NN`, the Potency result in experiment [5] was “inactive”.
`O=Cc1ccccc1S(=O)(=O)O`: the Potency result in experiment [4] and in experiment [3] was “inactive” in each case.
For the molecule `C/C(=N\O)c1ccc(OCC(=O)N2CCCCC2)cc1`, the Potency entry in experiment [5] and in experiment [6] was “inactive” throughout.
For `O=C(O)CCC(=O)Nc1ccc(S(=O)(=O)Nc2nccs2)cc1`, in experiment [5], the Potency result is “inactive”.
Take `CCCCCCCCCCCCCCCC/C=C/C1CC(=O)OC1=O` (centres undefined): in experiment [5], the Potency result is “inactive”. In experiment [6], the Potency is 15.4 µM (active).
Consider `C=CCCCCCCCCOC(C)=O`, for which the Potency entry in experiment [4], in experiment [2] and in experiment [6] was “inactive” each time.
For the molecule `CC(=O)/C=C/C=C1/C2CCC(C2)C1(C)C` (centres undefined), the Potency in experiment [3] is 21.9 µM (active). The Potency entry in experiment [5] is “inactive”.
Consider `CN(C)c1cc(NC(=O)CNC(C)(C)C)c(O)c2c1C[C@H]1C[C@H]3[C@H](N(C)C)C(=O)C(C(N)=O)=C(O)[C@@]3(O)C(=O)C1=C2O`, for which the Potency entry in experiment [5] and in experiment [6] was “inactive” throughout.
Regarding `Cc1ccc2cccnc2c1`, the Potency result in experiment [2], in experiment [5] and in experiment [6] was “inactive” each time. For the same molecule, the Potency in experiment [3] was 39.6 µM (active).
Regarding `C=CCn1cc[n+](C)c1`, the Potency entry in experiment [1], in experiment [2], in experiment [5] and in experiment [6] was “inactive” throughout.
In the case of `CCCC(=O)C(CC)Sc1ccoc1C` (centres undefined), the Potency entry in experiment [4] and in experiment [5] was “inactive” each time.
With `Clc1ccc2c(c1)Nc1ccccc1S2`, the Potency entry in experiment [4], in experiment [5] and in experiment [6] was “inactive” each time.
As to `CC(C)(C)OC(=O)c1ccccc1C(=O)O`, the Potency result in experiment [4], in experiment [5] and in experiment [6] was “inactive” in each case.
In the case of `C/C=C/C(=O)CCCC`, the Potency entry in experiment [4], in experiment [3] and in experiment [5] was “inactive” throughout. Moreover, in experiment [6], the Potency is 56.4 µM (active).
As for `Cc1cc(C)c(N)c(Cl)c1`, the Potency result in experiment [4], in experiment [5] and in experiment [6] was “inactive” in each case. For the same molecule, the Potency in experiment [3] was 2.83 µM (active).
Consider `CC(C)C[P+](C)(CC(C)C)CC(C)C`, for which the Potency in experiment [4] is 0.568 µM (active). In addition, the Potency entry in experiment [2] and in experiment [6] was “inactive” each time.
For the molecule `CC(CN1CC(=O)NC(=O)C1)N1CC(=O)NC(=O)C1` (centres undefined), the Potency entry in experiment [2], in experiment [3], in experiment [5] and in experiment [6] was “inactive” each time.
With `O=C(O)Cc1c(Cl)ccc(Cl)c1Cl`, the Potency result in experiment [4] and in experiment [5] was “inactive” throughout. Moreover, the Potency in experiment [3] is 25.2 µM (active); in experiment [6] it was 12.6 µM (active).
For the molecule `CC(C)C(=O)Nc1cccc(C2CN3CCSC3=N2)c1` (centres undefined), the Potency result in experiment [1], in experiment [3] and in experiment [5] was “inactive” each time.
As for `CC(CC(=O)Cl)CC(C)(C)C` (centres undefined), the Potency result in experiment [4], in experiment [5] and in experiment [6] was “inactive” each time.
As for `Nc1cc(S(=O)(=O)O)ccc1O`, the Potency result in experiment [2], in experiment [3], in experiment [5] and in experiment [6] was “inactive” each time.
For the molecule `CC1(C)S[C@@H]2[C@H](NC(=O)Cc3ccccc3)C(=O)N2[C@H]1C(=O)O` (tested in a mixture with another compound), the Potency entry in experiment [5] was “inactive”.
For `CCO/C=C1\N=C(c2ccccc2)OC1=O`, the Potency in experiment [1] was 79.4 µM (active). In addition, the Potency result in experiment [5] and in experiment [6] was “inactive” in each case.
For `COC(=O)c1ccc(C(=O)O)cc1`, the Potency entry in experiment [1], in experiment [3] and in experiment [5] was “inactive” in each case.
Consider `CC(=O)OC/C=C(/C)CCC=C(C)C`, for which the Potency result in experiment [1], in experiment [2], in experiment [3] and in experiment [6] was “inactive” each time.
With `CCCCOCCCC`, the Potency result in experiment [1], in experiment [2], in experiment [5] and in experiment [6] was “inactive” throughout.
With `O=C(O)CCCCCCCCCC(=O)O`, the Potency result in experiment [2], in experiment [5] and in experiment [6] was “inactive” throughout.
Turning to `CC(C)(O)CCCC1=CCC(C=O)CC1` (centres undefined), the Potency in experiment [2] is 60.2 µM (active); in experiment [3] it was 38 µM (active); in experiment [6], 67.5 µM (active). In experiment [5], the Potency result is “inactive”.
